# Laboratory results as given in PubChem BioAssay.
# Records with an inconclusive call do not appear. Calls of active or inactive are those of the source.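 Rule for the calls, unless noted: active = response below a set limit, under 55% cells CD8-positive and vesicle-bound, and CD8 cells' 90th-percentile brightness under 279; inactive = the rest.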
# Legend:
# [1] = rapamycin-like changes in RPL19A-GFP expression – cell-based, S. cerevisiae, multiplex flow cytometry, primary screen (AID 1862; in the data active = percent of DMSO control GFP below about 86%;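 note: lower values mimic rapamycin by blocking the RPL19A rise seen in DMSO cells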); conditions: S. cerevisiae RPL19A-GFP strain, flow cytometry fluorescence, 3 h; at 10 µM; stronger effect = lower value
# [2] = TOR pathway GLN3 branch reporter MEP2-GFP changes – S. cerevisiae, multiplex flow cytometry, primary screen (AID 1867;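 active = GFP response, as percent of the DMSO control, above the screen-wide mean plus 3 SD, about 139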;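 note: median GFP channel fluorescence of barcode-gated MEP2-GFP cells measured by flow cytometry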); conditions: S. cerevisiae MEP2-GFP strain, 3 h, at 10 µM, stronger effect = higher value, 100% means same as DMSO wells
# [3] = TOR pathway RTG branch CIT2 reporter changes – S. cerevisiae, GFP fusion, multiplex flow cytometry, primary screen (AID 1870;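 active = percent response above a set limit, the screen-wide mean plus 3 SD, cut at about 130% in these data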;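 note: barcoded CIT2-GFP strain pooled with four other GFP strains with rapamycin as positive control; median GFP fluorescence per well over plate mean of DMSO wells so 100% = DMSO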); conditions: S. cerevisiae CIT2-GFP expression, 3 h, at 10 µM, stronger effect = higher value
# [4] = TOR pathway LAP4-GFP level changes – S. cerevisiae, multiplex flow cytometry, primary screen (AID 1873;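 active = GFP signal, as percent of the solvent control, above the screen mean plus 3 SD, about 149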); conditions: S. cerevisiae LAP4-GFP expression, 3 h, at 10 µM, stronger effect = higher value
# [5] = yeast AGP1-GFP level changes, GLN3 branch – cell-based, multiplex flow cytometry, S. cerevisiae, primary screen (AID 1887;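 active = GFP signal above the screen-wide mean plus 3 SD, that is over about 124.5% of the solvent control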;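 note: AGP1-GFP fusion strain of S. cerevisiae within a five-strain barcoded multiplex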); conditions: 3 h, at 10 µM, stronger effect = higher value
# [6] = reduced mouse 2C T cell binding to pMHC/ICAM-1 vesicles – MLPCN validation set, flow cytometry, LFA-1/ICAM-1 modulator project, pilot screen (AID 2523); conditions: 2C mouse CD8+ T cells, at 7 µM, stronger effect = lower value; double positive events: measured here: CD8+/vesicle+ event percentage;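 for vesicle binding response: mean PE anti-B7-1 fluorescence of CD8+ cells relative to row control; 100% = QL9-loaded vesicles with DMSO vehicle in the same plate row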
# [7] = molecular target: Integrin beta-1 (Homo sapiens) + Integrin alpha-4 (Homo sapiens) (UniProt P13612+P05556); assay: alpha4beta1 integrin LIBS antibody binding reduction – U937 cells, HUTS-21 mAb, flow cytometry, validation set, VLA-4 allosteric modulator project, pilot screen (AID 2674;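 active = inhibition above 50%, about 3 SD of the validation set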;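 note: antibody binding induced by the VLA-4 ligand LDV present at three times its Kd; 0% = LDV ligand with antibody and no compound and 100% = antibody without LDV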); conditions: HUTS-21 LIBS mAb binding, at 6.7 µM, stronger effect = higher value, binding induced by LDV ligand
# [8] = calorie-restriction mimetic ROS inhibitors, yeast – validation compound set, pilot screen (AID 2706;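 active = superoxide response below 65% of plate, a cut near 3 SD across the whole screen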;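 note: yeast exposed to compound for one week at 30 degrees C before staining; 100% = mean of all compound wells on the same plate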); conditions: S. cerevisiae aging, superoxide DHE fluorescence; at 10 µM; stronger effect = lower value
# [9] = molecular target: Beta-adrenergic receptor kinase 1 (Homo sapiens) (UniProt P25098); assay: GRK2 binders displacing RNA aptamer, biochemical, validation, human GRK2, bead flow cytometry (AID 488806;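 active = aptamer binding inhibition above 30%, about 3 SD of noise from non-fluorescent compounds; inactive = inhibition at or below 30%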); conditions: bead-bound GRK2, FAM-aptamer displacement, at 10 µM, stronger effect = higher value
# [10] = molecular target: Beta-2 adrenergic receptor (Homo sapiens) (UniProt P07550); assay: agonist-induced loss of surface beta2AR – cell-based, FAP fluorogen, flow cytometry, validation set, pilot screen (AID 504459;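 active = percent response above 42, roughly 3 SD of non-fluorescent test compounds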;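 note: agonist-driven loss of surface beta2AR via internalization measured by FAP dye flow cytometry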); conditions: Am2.2-beta2AR cells, at 10 µM, stronger effect = higher value
# [11] = molecular target: AP-2 complex subunit beta (Homo sapiens) (UniProt P63010); assay: beta-arrestin/AP2 interaction blockers – biochemical, validation set, GST-AP2 beads, flow cytometry, pilot screen (AID 504541;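 active = inhibition above 54%, about 3 SD of non-fluorescent compounds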;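 note: AP2 carries R879A mutation and is captured from E. coli lysate; bead-bound FITC arrestin peptide fluorescence measuring arrestin peptide binding to AP2; 0% = DMSO wells and 100% = excess unlabeled arrestin peptide control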); conditions: FITC arrestin peptide, at 10 µM, stronger effect = higher value, AP2 beta2 appendage fragment, R879A mutant
# [12] = cytosolic pH regulators acting via V-ATPase – S. cerevisiae, pHLuorin, HTS validation (AID 504600; in the data active = response above about 15%;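 note: plate controls were DMSO for no effect and reference compound for full effect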); conditions: V-ATPase proton transport, at 10 µM, stronger effect = higher value
# [13] = tested on: anti-desmoglein-3 scFv antibody binding to human DSG3; assay: blockers of pathogenic pemphigus antibody–desmoglein-3 binding – biochemical, validation compound set, bead-based, flow cytometry, pilot screen (AID 588368;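 active = binding below the plate cutoff, the plate median minus 3 SD, with a reading above zero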;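 note: signal is the median channel fluorescence of bead-bound GFP antibody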); conditions: Protein G beads, DSG3-Fc, scFv-GFP binding, at 10 µM, stronger effect = lower value
# [14] = Nile Red efflux blockade in pump-expressing yeast – validation compound set, multiplex, phenotypic, pilot screen (AID 588506;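 active = efflux inhibition above 0.42, the validation set average plus 4 SD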;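 note: Nile Red retained in cells so higher fluorescence means more efflux inhibition; 0 = negative control wells and 1 = enniatin B 25 µM full block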); conditions: S. cerevisiae pump-expressing triplex, Nile Red efflux flow cytometry; at 10 µM; stronger effect = higher value; the pumps come from Candida albicans
# [15] = molecular target: ATP-binding cassette sub-family B member 6 (Homo sapiens) (UniProt Q9NP58); assay: blockers of ABCB6-driven porphyrin uptake – K562-ABCB6 cells, flow cytometry, validation set, pilot screen (AID 588550;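 active = inhibition above the screen-wide mean plus 3 SD, about 51%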;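 note: 0% = DMSO wells and 100% = benzethonium chloride 70 µM positive control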); conditions: K562-ABCB6 porphyrin accumulation, 1 h, at 10 µM, stronger effect = higher value
# [16] = AML differentiation inducers, ER-HoxA9 marrow cells – cell-based, GFP/MAC1 double positive, flow cytometry, validation set, primary screen (AID 588685;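 active = differentiation response of at least 50%, scaled between solvent and reference control, from cells with both markers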;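 note: compound exposure lasts four days before antibody staining and flow analysis; 0% = DMSO wells and 100% = 5 µM fulvestrant positive control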); conditions: stronger effect = higher value, normalized: vehicle 0, fulvestrant 100
# Beta-2 adrenergic receptor (Homo sapiens), sequence (P07550 whole entry, looked up): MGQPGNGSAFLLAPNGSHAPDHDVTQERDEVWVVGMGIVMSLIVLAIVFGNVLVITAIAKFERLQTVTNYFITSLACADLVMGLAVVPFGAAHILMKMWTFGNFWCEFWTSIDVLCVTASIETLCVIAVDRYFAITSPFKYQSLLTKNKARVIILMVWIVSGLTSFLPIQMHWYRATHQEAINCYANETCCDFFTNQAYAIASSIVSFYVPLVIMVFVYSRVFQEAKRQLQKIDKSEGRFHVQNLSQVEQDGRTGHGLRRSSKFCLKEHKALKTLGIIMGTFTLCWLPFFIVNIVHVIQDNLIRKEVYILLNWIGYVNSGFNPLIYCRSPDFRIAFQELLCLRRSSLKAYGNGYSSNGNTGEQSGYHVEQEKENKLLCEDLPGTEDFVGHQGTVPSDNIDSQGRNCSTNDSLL
# ATP-binding cassette sub-family B member 6 (Homo sapiens), sequence (Q9NP58 whole entry, looked up): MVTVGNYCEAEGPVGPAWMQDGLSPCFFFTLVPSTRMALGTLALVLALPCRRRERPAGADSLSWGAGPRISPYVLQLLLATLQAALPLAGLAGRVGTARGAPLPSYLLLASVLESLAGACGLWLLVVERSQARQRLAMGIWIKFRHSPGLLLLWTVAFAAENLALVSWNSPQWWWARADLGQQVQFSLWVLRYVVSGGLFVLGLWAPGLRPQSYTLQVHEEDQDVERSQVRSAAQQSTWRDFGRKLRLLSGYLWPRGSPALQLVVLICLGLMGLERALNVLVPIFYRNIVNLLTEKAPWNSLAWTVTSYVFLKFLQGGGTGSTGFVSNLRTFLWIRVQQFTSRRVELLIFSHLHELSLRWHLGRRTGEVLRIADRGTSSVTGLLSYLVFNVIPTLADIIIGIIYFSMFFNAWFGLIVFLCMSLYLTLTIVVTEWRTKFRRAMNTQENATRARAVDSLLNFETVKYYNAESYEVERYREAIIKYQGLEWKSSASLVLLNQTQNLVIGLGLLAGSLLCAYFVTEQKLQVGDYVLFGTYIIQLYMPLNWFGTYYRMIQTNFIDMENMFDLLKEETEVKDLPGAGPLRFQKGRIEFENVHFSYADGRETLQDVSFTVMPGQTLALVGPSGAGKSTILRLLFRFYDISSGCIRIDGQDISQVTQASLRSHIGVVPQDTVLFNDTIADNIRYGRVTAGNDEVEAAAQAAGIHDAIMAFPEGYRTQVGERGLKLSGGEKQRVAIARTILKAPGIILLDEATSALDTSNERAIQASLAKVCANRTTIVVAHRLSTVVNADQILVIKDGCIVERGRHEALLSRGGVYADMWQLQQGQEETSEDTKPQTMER
# Integrin beta-1 (Homo sapiens) + Integrin alpha-4 (Homo sapiens), sequence (P05556 whole entry, looked up): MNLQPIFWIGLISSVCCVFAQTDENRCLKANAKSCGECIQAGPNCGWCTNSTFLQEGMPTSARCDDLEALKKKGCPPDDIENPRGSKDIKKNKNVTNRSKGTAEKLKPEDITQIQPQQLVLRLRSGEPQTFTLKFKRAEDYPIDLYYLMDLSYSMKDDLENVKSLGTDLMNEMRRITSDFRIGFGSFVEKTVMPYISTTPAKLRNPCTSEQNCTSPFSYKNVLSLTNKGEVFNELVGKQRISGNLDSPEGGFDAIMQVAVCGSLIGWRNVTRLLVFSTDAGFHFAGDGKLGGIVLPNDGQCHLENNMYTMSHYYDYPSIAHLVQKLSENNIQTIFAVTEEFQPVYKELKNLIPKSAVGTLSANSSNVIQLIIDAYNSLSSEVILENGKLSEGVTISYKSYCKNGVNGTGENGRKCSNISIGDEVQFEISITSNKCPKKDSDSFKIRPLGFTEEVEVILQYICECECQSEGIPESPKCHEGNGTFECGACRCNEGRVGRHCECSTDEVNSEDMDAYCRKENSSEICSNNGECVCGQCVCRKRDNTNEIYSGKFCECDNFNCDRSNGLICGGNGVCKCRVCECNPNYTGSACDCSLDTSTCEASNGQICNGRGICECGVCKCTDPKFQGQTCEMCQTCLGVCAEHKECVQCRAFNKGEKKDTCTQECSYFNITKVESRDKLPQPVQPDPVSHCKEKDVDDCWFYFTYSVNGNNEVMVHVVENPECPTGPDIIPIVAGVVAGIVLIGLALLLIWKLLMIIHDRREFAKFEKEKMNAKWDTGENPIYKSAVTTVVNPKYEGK
# Integrin beta-1 (Homo sapiens) + Integrin alpha-4 (Homo sapiens), sequence (P13612 whole entry, looked up): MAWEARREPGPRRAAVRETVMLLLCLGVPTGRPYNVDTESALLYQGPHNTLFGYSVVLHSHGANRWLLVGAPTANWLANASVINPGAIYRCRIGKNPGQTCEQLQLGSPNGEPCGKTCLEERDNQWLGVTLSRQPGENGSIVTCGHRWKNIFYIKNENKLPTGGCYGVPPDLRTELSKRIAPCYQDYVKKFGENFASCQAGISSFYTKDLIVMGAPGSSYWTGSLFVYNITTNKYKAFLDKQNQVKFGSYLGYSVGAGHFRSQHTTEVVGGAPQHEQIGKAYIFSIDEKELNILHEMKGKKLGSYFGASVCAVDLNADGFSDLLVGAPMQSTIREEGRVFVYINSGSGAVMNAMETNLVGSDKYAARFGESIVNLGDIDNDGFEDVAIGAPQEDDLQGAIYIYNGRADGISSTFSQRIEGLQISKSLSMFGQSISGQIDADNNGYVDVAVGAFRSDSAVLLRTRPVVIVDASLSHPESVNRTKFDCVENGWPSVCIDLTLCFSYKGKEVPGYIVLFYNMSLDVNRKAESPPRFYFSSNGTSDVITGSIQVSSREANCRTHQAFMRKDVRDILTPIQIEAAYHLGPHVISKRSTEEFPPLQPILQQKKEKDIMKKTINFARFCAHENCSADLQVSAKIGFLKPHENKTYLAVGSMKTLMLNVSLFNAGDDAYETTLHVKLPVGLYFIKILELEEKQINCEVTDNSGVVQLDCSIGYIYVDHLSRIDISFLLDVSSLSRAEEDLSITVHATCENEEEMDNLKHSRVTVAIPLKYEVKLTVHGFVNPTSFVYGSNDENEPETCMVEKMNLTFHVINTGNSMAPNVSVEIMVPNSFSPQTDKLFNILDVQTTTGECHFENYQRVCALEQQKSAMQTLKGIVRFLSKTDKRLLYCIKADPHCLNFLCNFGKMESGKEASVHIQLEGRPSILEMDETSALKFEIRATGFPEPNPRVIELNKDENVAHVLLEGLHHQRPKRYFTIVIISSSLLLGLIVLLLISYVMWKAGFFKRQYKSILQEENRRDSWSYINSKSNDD
# AP-2 complex subunit beta (Homo sapiens), sequence (P63010 whole entry, looked up, the tested form may be a part, one chain of several): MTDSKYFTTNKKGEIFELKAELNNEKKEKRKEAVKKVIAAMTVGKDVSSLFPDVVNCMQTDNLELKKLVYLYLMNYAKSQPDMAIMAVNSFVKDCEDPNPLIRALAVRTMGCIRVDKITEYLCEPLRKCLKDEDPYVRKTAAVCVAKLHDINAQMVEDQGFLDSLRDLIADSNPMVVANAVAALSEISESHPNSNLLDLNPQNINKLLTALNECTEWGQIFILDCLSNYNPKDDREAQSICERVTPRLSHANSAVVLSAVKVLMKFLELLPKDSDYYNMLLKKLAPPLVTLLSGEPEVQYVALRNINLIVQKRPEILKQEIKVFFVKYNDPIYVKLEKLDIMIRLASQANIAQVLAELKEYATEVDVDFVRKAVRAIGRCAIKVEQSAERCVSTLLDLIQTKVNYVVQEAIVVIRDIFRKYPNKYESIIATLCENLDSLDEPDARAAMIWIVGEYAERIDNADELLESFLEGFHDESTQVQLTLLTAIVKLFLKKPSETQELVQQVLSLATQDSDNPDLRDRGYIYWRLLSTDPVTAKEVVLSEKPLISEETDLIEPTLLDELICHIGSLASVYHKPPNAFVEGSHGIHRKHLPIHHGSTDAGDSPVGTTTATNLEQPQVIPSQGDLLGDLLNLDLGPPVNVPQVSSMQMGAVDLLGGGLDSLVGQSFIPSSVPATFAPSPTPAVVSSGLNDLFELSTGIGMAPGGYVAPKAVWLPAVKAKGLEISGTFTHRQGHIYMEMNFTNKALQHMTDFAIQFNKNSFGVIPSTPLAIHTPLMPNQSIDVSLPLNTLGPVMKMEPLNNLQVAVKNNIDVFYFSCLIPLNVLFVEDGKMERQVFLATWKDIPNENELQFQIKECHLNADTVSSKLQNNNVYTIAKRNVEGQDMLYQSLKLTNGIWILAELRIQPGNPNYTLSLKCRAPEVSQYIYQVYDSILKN
# Beta-adrenergic receptor kinase 1 (Homo sapiens), sequence (P25098 whole entry, looked up): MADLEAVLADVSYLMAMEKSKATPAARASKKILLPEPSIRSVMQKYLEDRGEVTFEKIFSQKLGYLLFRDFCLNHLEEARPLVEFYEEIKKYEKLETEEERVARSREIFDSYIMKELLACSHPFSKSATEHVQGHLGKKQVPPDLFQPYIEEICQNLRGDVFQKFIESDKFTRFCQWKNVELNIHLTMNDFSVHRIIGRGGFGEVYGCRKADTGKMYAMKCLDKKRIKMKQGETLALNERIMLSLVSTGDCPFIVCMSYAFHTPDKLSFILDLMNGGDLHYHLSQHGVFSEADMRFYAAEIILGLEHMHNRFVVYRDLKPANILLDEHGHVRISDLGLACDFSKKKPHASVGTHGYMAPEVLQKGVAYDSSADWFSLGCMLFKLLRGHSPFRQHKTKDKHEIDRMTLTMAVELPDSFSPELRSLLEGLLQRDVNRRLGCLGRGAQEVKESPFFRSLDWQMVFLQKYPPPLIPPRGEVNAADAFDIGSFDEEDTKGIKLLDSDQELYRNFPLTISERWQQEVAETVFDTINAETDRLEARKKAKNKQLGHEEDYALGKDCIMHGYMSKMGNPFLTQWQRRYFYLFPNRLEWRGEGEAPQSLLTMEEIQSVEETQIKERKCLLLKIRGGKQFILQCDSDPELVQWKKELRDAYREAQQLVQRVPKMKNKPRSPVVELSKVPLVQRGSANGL
Structure (SMILES),percent of DMSO control GFP [1],GFP response vs DMSO [2],percent response of DMSO control [3],GFP response vs DMSO [4],"GFP response, % of DMSO [5]",double positive events [6] [%],vesicle binding response [6],inhibition [7],superoxide response (% of plate) [8],aptamer binding inhibition [9],response [10],inhibition [11],response [12],binding (% of control) [13],efflux inhibition (fraction of control) [14],inhibition [15],differentiation response [16]
COc1c(C=O)c(CCN(C)C(=O)c2ccc(F)cc2)cc2c1OCO2,103% (inactive),104% (inactive),100% (inactive),104% (inactive),106% (inactive),59.6,171% (inactive),3.14% (inactive),115% (inactive),4% (inactive),-22.5% (inactive),10.3% (inactive),2.09% (inactive),109% (inactive),-0.17 (inactive),-2% (inactive),19.6% (inactive)
Cc1ccc(N2C(=O)c3ccccc3C2=O)cc1C,105% (inactive),104% (inactive),107% (inactive),99.1% (inactive),94.8% (inactive),63.4,121% (inactive),6.95% (inactive),99.1% (inactive),3% (inactive),-0.69% (inactive),-6.64% (inactive),0.36% (inactive),101% (inactive),0.24 (inactive),0% (inactive),-3.11% (inactive)
CC(=O)N[C@@H](CS)C(=O)O,101% (inactive),111% (inactive),95.8% (inactive),131% (inactive),101% (inactive),64.2,159% (inactive),-3.16% (inactive),89.1% (inactive),5% (inactive),7.69% (inactive),-18.7% (inactive),0.13% (inactive),104% (inactive),-0.03 (inactive),19% (inactive),7.2% (inactive)
Fc1ccc(NC(=S)Nc2ccccc2Cl)cc1,91.1% (inactive),133% (inactive),106% (inactive),78.7% (inactive),93.1% (inactive),63.7,235% (inactive),20% (inactive),91.9% (inactive),3% (inactive),-6.11% (inactive),10.1% (inactive),0.15% (inactive),102% (inactive),0.37 (inactive),12% (inactive),-1.64% (inactive)
Cc1ccccc1-c1nn(-c2ccc(F)cc2F)cc1CNCCN(C)C,106% (inactive),103% (inactive),116% (inactive),98.6% (inactive),102% (inactive),62,51.7% (inactive),13% (inactive),90.2% (inactive),-11% (inactive),-7.22% (inactive),-6% (inactive),3.34% (inactive),103% (inactive),-0.07 (inactive),-15% (inactive),-5.62% (inactive)
Nc1nc(Cl)nc2c1ncn2[C@@H]1O[C@H](CO)[C@@H](O)[C@H]1O,92.4% (inactive),128% (inactive),101% (inactive),80.3% (inactive),102% (inactive),57.5,109% (inactive),2.58% (inactive),95.9% (inactive),6% (inactive),-6.94% (inactive),1.36% (inactive),10.6% (inactive),104% (inactive),0.3 (inactive),9% (inactive),1.64% (inactive)
Cn1c(=S)n(C)c2ccccc21,99.2% (inactive),104% (inactive),94.4% (inactive),110% (inactive),104% (inactive),61.4,264% (inactive),16.8% (inactive),104% (inactive),3% (inactive),25.9% (inactive),0.89% (inactive),-1.79% (inactive),105% (inactive),0.08 (inactive),7% (inactive),-4% (inactive)
C[N+]1(C2CCC3CCCC2C3O)CCCCC1 (stereo not drawn),108% (inactive),100% (inactive),115% (inactive),82.8% (inactive),103% (inactive),64.9,326% (inactive),-2.53% (inactive),94.2% (inactive),1% (inactive),-9.71% (inactive),-10.4% (inactive),3.03% (inactive),99.3% (inactive),-0.1 (inactive),32% (inactive),4.15% (inactive)
O=C(O)c1cnccn1,103% (inactive),94.7% (inactive),93.8% (inactive),108% (inactive),106% (inactive),65,160% (inactive),21% (inactive),102% (inactive),4% (inactive),-18.2% (inactive),-5% (inactive),2.35% (inactive),104% (inactive),-0.21 (inactive),6% (inactive),-4.99% (inactive)
COc1ccccc1NC(=O)Cn1c(C)cc(=O)c2cccc(OC)c21,102% (inactive),108% (inactive),100% (inactive),90.2% (inactive),99.9% (inactive),60.7,79.1% (inactive),-11.8% (inactive),105% (inactive),4% (inactive),11.6% (inactive),-11.8% (inactive),0.11% (inactive),103% (inactive),0.58 (active),6% (inactive),-5.68% (inactive)
COC(=O)c1ccc(-c2ncc(-c3cccc4ccccc34)o2)cc1,98.2% (inactive),104% (inactive),105% (inactive),125% (inactive),109% (inactive),61.1,170% (inactive),-29.2% (inactive),97.3% (inactive),-1% (inactive),-17.7% (inactive),21.1% (inactive),-15.9% (inactive),90.5% (inactive),0.17 (inactive),1% (inactive),6.83% (inactive)
CCCCOn1c(C)c(C(C)=O)c2c3no[n+]([O-])c3ccc21,101% (inactive),105% (inactive),97.7% (inactive),120% (inactive),99.4% (inactive),59.8,246% (inactive),-12.7% (inactive),106% (inactive),0% (inactive),25.4% (inactive),-10.5% (inactive),5.1% (inactive),94.3% (inactive),-0.1 (inactive),7% (inactive),74.4% (active)
Cc1ccc2c(c1)C1OCCC1C1N2C(=O)C2C(C(=O)O)C3C=CC21O3 (stereo not drawn),104% (inactive),107% (inactive),110% (inactive),106% (inactive),107% (inactive),62.2,207% (inactive),11% (inactive),106% (inactive),11% (inactive),0.35% (inactive),41.7% (inactive),3.53% (inactive),101% (inactive),-0.32 (inactive),11% (inactive),-13.3% (inactive)
CC1(C)CC(=O)c2c(nc3ccccc3c2N)C1,105% (inactive),90.9% (inactive),111% (inactive),104% (inactive),99.2% (inactive),62.1,259% (inactive),-3.57% (inactive),89.8% (inactive),0% (inactive),-12.4% (inactive),-2.7% (inactive),-3.81% (inactive),102% (inactive),-0.29 (inactive),9% (inactive),0.24% (inactive)
CCOC(=O)C1=C(C)NC(C)=C(C(=O)OC)C1c1cccc([N+](=O)[O-])c1 (stereo not drawn),91.3% (inactive),124% (inactive),95.2% (inactive),85.3% (inactive),91.5% (inactive),63.3,200% (inactive),8.4% (inactive),104% (inactive),2% (inactive),-11.6% (inactive),41.2% (inactive),-3.09% (inactive),95.6% (inactive),0.12 (inactive),18% (inactive),-1.64% (inactive)
Cc1ccc(S(=O)(=O)n2ccnc2)cc1C,98.4% (inactive),112% (inactive),99.6% (inactive),108% (inactive),121% (inactive),60.3,160% (inactive),6.55% (inactive),95.2% (inactive),1% (inactive),-20.5% (inactive),-13.3% (inactive),1.99% (inactive),102% (inactive),-0.09 (inactive),3% (inactive),-2.03% (inactive)
CC(NC(=O)c1cccnc1)C(=O)O (stereo not drawn),105% (inactive),98.5% (inactive),114% (inactive),78.6% (inactive),90.5% (inactive),53.1,54.6% (active),-5.89% (inactive),94.6% (inactive),4% (inactive),-9.77% (inactive),0.46% (inactive),-5.71% (inactive),99.1% (inactive),-0.1 (inactive),8% (inactive),-7.2% (inactive)
Cc1ccc2c(c1)c(C)cc(=O)n2CCC(=O)O,101% (inactive),102% (inactive),98.6% (inactive),116% (inactive),102% (inactive),61.6,210% (inactive),13.2% (inactive),97.2% (inactive),17% (inactive),4.73% (inactive),11.3% (inactive),1.4% (inactive),101% (inactive),-0.24 (inactive),3% (inactive),-20% (inactive)
COC(=O)c1[nH]c(=O)c2ccccc2c1O,101% (inactive),95.2% (inactive),101% (inactive),110% (inactive),100% (inactive),62.3,159% (inactive),0.94% (inactive),104% (inactive),1% (inactive),-13.2% (inactive),-7.21% (inactive),2.12% (inactive),101% (inactive),0.01 (inactive),109% (active),18.4% (inactive)
